FAS-TE inh = FAS thioesterase (human) inhibition | 360,000 compounds, 0.67% hits | recombinant FAS-TE, OMFH fluorogenic substrate, fluorescence endpoint | inhibition, % at 15 µM | AID 602261;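 active = compounds whose normalised, plate-corrected inhibition of enzyme fluorescence in the single-dose primary screen is 50% or more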;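 also: 0% = DMSO with enzyme and 100% = substrate without enzyme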
Target sequence (P49327 whole entry, looked up): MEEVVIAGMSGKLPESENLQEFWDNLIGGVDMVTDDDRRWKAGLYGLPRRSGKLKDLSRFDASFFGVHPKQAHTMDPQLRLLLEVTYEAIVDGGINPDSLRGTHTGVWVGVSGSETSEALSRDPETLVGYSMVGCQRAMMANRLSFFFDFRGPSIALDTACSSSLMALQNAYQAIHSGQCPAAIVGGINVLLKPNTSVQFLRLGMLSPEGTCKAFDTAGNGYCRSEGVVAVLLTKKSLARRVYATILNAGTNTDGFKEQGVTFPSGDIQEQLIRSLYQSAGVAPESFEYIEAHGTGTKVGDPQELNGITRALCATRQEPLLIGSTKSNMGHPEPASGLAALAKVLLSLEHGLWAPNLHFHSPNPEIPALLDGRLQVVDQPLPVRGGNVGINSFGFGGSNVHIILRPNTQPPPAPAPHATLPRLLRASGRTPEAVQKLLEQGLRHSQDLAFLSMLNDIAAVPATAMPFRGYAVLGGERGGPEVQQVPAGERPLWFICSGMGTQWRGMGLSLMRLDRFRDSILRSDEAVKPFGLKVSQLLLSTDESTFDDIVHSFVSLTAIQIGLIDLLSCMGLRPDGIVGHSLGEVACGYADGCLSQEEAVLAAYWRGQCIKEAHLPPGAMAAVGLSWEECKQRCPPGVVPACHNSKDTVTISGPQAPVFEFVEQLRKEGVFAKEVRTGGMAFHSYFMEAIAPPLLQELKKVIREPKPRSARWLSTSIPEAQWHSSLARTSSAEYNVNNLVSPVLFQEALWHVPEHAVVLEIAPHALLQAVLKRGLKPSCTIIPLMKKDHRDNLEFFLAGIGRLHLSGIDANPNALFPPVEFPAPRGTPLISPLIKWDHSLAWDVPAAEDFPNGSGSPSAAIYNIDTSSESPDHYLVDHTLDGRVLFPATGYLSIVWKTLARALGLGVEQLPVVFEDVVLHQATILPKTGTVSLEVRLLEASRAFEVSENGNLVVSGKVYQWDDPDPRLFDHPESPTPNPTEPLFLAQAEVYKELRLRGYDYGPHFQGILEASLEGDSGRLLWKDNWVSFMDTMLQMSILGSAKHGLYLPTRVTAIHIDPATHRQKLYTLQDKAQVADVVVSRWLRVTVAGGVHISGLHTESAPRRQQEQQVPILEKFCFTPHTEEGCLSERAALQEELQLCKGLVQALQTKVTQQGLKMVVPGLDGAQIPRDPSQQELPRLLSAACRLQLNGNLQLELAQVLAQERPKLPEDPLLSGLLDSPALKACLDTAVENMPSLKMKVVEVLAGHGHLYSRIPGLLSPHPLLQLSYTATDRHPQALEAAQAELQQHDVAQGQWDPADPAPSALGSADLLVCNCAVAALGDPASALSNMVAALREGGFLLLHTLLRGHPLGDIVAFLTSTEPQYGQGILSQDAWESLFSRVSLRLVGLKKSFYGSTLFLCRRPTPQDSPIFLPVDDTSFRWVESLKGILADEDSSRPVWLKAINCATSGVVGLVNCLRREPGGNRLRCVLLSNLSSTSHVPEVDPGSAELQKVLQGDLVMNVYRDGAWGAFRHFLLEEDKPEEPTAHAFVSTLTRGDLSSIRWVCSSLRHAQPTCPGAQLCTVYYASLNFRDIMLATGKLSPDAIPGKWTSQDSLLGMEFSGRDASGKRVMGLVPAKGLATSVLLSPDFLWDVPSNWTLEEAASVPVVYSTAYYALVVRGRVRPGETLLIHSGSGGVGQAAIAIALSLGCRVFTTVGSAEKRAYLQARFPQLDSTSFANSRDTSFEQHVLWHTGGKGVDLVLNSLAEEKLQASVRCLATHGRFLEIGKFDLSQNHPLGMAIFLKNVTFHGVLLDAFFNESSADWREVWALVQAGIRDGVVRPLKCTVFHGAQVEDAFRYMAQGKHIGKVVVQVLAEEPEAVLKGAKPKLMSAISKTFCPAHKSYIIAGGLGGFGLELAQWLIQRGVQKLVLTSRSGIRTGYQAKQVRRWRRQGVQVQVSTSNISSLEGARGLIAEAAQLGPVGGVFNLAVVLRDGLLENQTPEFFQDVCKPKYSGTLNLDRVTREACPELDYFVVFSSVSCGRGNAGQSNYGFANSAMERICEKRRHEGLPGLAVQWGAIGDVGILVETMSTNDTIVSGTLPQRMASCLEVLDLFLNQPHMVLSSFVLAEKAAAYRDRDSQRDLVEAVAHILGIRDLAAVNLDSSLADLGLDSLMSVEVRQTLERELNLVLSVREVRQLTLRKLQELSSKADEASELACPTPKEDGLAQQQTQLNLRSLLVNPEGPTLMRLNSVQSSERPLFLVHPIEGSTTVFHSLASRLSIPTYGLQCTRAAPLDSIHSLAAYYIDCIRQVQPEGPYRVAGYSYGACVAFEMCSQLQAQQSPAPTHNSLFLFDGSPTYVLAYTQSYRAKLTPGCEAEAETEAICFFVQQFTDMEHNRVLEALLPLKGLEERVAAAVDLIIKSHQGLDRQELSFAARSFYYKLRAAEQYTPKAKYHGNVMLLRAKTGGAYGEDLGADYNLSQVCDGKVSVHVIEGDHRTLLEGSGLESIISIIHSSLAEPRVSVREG
Mot1-301 SUMO = inhibitors of SUMOylation pathway: yeast Mot1-301 growth rescue | S. cerevisiae Mot1-301 growth rescue, ATP luminescence, 38.5C; percent above DMSO median, 100 means doubled | growth rescue, % at 18.8 µM | 320,000 compounds, 1% hits | AID 2716;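 active = every valid replicate shows activation above 250% relative to neutral control wells; inactive = the rest, any valid replicate at or below 250%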;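 also: OY570 slx delta 5 strain wells were the positive control but not used for scaling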
MPTP block = permeability transition pore inhibition; isolated mouse mitochondria, Ca2+ swelling absorbance, 30 min; inhibition, % at 10 µM; 360,000 compounds, 1.4% hits;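 active = inhibition of 50% or more, scaled per plate between neutral and stimulator controls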;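 also: 0% = DMSO wells given calcium and 100% = 1 mM EGTA wells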
Yeast superoxide = lowers age-related superoxide in aged yeast cells | superoxide response (% of plate mean), % at 10 µM | S. cerevisiae aged cells, superoxide DHE fluorescence; stronger effect = lower value | 330,000 compounds, 0.18% hits | AID 2690;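 active = superoxide response under a set limit, about three screen SD below normal, cut at about 65% in these data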;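 also: yeast aged for seven days with compound at 30 °C before DHE staining; 100% = average MFI of all compound-treated wells on the plate with controls excluded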
H9c2 protect = modulators protecting cardiomyocytes from myocardial damage; H9c2 cardiomyocytes, H2O2 injury protection, ATPLite, 2 h; AID 588492; 360,000 compounds, 0.63% hits; protection from H2O2 cell death, % at 20 µM;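 active = compounds giving at least 50% protection of heart cells from peroxide-induced death in the single-dose screen, raw or plate-pattern-corrected value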;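 also: 0% = DMSO wells with peroxide and 100% = DMSO wells without peroxide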
aDG glyco act = increases alpha dystroglycan glycosylation; 360,000 compounds, 0.22% hits; activation, % at 10 µM; Pro5-aDG cells, alpha-DG glycosylation AlphaScreen (IIH6); 0% Pro5, 100% B10-LARGE cell signal;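 active = activation of at least 8% versus controls, or a plate z-score of at least 8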;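 also: Pro5 are CHO cells carrying HIG-tagged alpha-DG that lacks glycosylation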
FAS-TE inh conf = FAS thioesterase (human) inhibition, confirmation; shares compounds with FAS-TE inh; recombinant FAS-TE, OMFH fluorogenic substrate, fluorescence; inhibition, % at 15 µM; 2,300 compounds, 45% hits; AID 624325;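 active = compounds inhibiting the enzyme by at least 50% at 15 µM in any one of the replicates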;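 also: 0% = enzyme with DMSO only and 100% = wells lacking enzyme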
* marks the source's active call; other numbers are inactive results; nt = not tested or not shown. A selection: hits, their analogues and other compounds. The true share with any hit is near 3.8%.

SMILES | FAS-TE inh | Mot1-301 SUMO | MPTP block | Yeast superoxide | H9c2 protect | aDG glyco act | FAS-TE inh conf
Cc1ccc(-n2nc(C(=O)N3CCOCC3)cc2-c2ccc(Cl)cc2)cc1 | 14 | -5 | 1 | 115 | -1 | 0 | nt
Cc1sc2nc(CN3CCOCC3)nc(NS(=O)(=O)c3cc(Cl)ccc3Cl)c2c1C | -1 | -23 | 2 | 116 | -3 | 0 | nt
CC(C)C(=O)Nc1nc(-c2ccc(S(=O)(=O)N3CCOCC3)cc2)cs1 | 85* | -9 | 0 | 99 | 0 | 0 | 86*
CC(C)N(CCn1c(SCC(=O)Nc2cccnc2Cl)nc2ccccc2c1=O)C(C)C | -1 | 11 | 1 | 101 | 13 | 0 | nt
Cc1coc2c1C(=O)C(=O)c1c-2ccc2c1CCCC2(C)C | 58* | 25 | 19 | 86 | -14 | 1 | 22
COc1cc(OC)cc(C(=O)NC(C(=O)NNC(=O)c2cc(Cl)ccc2OC)C(C)C)c1 (stereo not given) | 6 | -4 | 0 | 84 | 1 | 0 | nt
COc1ccc(C2CC(c3cccs3)=NN2C(=O)CSc2nc(=O)n3ccc(C)cc3n2)cc1 (stereo not given) | 57* | 250 | -2 | 105 | 3 | 0 | 57*
CC(C)C(N)c1csc(NC(=O)Nc2cccc(C(F)(F)F)c2)n1 (stereo not given) | -11 | nt | 5 | nt | -14 | 2 | nt
COc1ccc(NS(=O)(=O)c2ccc3c(c2)CCN3C(=O)CCC(=O)O)cc1OC | -14 | 14 | 2 | 97 | 3 | 0 | nt
Cc1ccc(NC(=O)c2cc([N+](=O)[O-])ccc2N2CCCC2)cc1 | 66* | 76 | 3 | 105 | 8 | 0 | 42*
CN(C)S(=O)(=O)c1ccc(N2C(=O)CC2(/C=C/c2ccccc2)C(=O)NC2CCCC2)cc1 (stereo not given) | 60* | 25 | -1 | 84 | -3 | 0 | 29
CCN(CC)C(=O)C1CCCN(c2ccc([N+](=O)[O-])cc2/C=N/NC(=O)c2cccc([N+](=O)[O-])c2)C1 (stereo not given) | 77* | -15 | 4 | 76 | 7 | 0 | 26
CC1(C(=O)NS(=O)(=O)c2ccc(F)cc2F)CCN1C(=O)Cc1ccc(Cl)cc1Cl (stereo not given) | -5 | nt | 0 | nt | 4 | 0 | nt
COc1ccccc1S(=O)(=O)N(C)C[C@H]1OCc2cnnn2CCCC(=O)N([C@@H](C)CO)C[C@H]1C | -10 | nt | -2 | nt | 8 | 0 | nt
Cc1ccc2c(c1)C(c1ccccc1)N(C(=O)c1cccc([N+](=O)[O-])c1)CC(=O)N2 (stereo not given) | 78* | -15 | 0 | 96 | 13 | 0 | 87*
COc1ccc(C2=C(C=C(C#N)C#N)C(c3ccccc3C)c3ccccc3O2)cc1OC (stereo not given) | 69* | 5 | 34 | 93 | -3 | 0 | 18
CCOC(=O)COc1ccc2c(c1)C(=O)CC1(CCN(C(C)=O)CC1)O2 | -7 | -8 | -1 | 96 | 1 | 0 | nt
O=[N+]([O-])c1ccc(CN2CC(N3CCC(Cc4ccccc4)CC3)CS2(=O)=O)cc1 (stereo not given) | 51* | nt | 0 | nt | -15 | 0 | 57*
CCOC(=O)Cc1csc(NC(=O)c2cccc(OC)c2)n1 | -4 | -14 | -1 | 104 | 16 | 0 | nt
CCCCCN(C(=O)COC(=O)CSc1ccc([N+](=O)[O-])cc1)c1c(N)n(CCCC)c(=O)[nH]c1=O | 58* | -4 | -1 | 99 | 3 | 0 | 22
CCOC(=O)N1CCN(C(=O)CNC(=O)c2nn(-c3ccc(OC)cc3OC)c(=O)c3ccccc23)CC1 | -12 | -16 | -1 | 102 | -11 | 0 | nt
CC(C)Cn1c(O)c(N=NC(=O)c2cccc(S(=O)(=O)N3CCCCC3)c2)c2ccccc21 | 58* | -1 | 2 | 109 | 6 | -1 | 24
O=C(COC(=O)c1cc([N+](=O)[O-])ccc1N1CCOCC1)NCc1ccc(F)cc1 | 88* | 6 | 0 | 101 | 5 | 0 | 81*
C#CCN(C[C@H]1[C@H](OC(=O)NCc2ccc(OC)c(OC)c2)[C@H](OC(=O)NCc2ccc(OC)c(OC)c2)C[C@H]2C(=O)N(c3ccccc3)C(=O)[C@@H]12)S(=O)(=O)c1ccc(C)cc1 | 71* | nt | 1 | nt | 8 | 0 | 25
COc1ccc(CC(=O)Nc2ccc(-c3csc(C)n3)cc2)cc1 | -1 | -9 | -5 | 100 | 6 | 0 | nt
SMILES | FAS-TE inh | Mot1-301 SUMO | MPTP block | Yeast superoxide | H9c2 protect | aDG glyco act | FAS-TE inh conf
Cc1cccc(-c2nnc(SCC(=O)N3CCOCC3)o2)c1 | -2 | 14 | 1 | 103 | -3 | 0 | nt
O=C1[C@H]2[C@@H](c3ccc(F)cc3)N3C(=O)N(c4ccccc4)C(=O)[C@@]3(Cc3ccccc3)[C@H]2C(=O)N1C1CCCCC1 | 59* | 45 | -2 | 106 | 0 | 0 | 36*
COc1ccc2[nH]c(=O)c(CN(Cc3cccs3)C(=S)Nc3cccc(C)c3)cc2c1 | 72* | 4 | 3 | 99 | 18 | 1 | 7
O=C(NCC(=O)N1CCN(c2ccccc2)CC1)c1ccc(Br)o1 | -2 | 302 | -2 | 102 | -5 | 0 | nt
O=C(CC(C(=O)O)c1ccc(Cl)cc1)c1ccc(Cl)c(Cl)c1 (stereo not given) | 80* | 23 | 2 | 117 | 0 | 0 | 81*
Cc1cccc(-n2ccnc2CN2CCN(C3CCCC3)C(CCO)C2)c1 (stereo not given) | -5 | -33 | 1 | 103 | 6 | 0 | nt
COc1ccc(CCn2c(=N)c(S(=O)(=O)c3ccc(C)cc3)cc3c(=O)n4ccccc4nc32)cc1 | 59* | 18 | 0 | 87 | 3 | 0 | -42
COc1ccc(OC)c(NC(=O)CSc2ncccn2)c1 | -9 | -16 | 0 | 110 | 7 | 0 | nt
CCOc1ccccc1N(CC)C(=O)c1ccc2c(=O)n3c(nc2c1)CCCCC3 | 57* | -1 | -1 | 102 | -7 | 0 | 77*
COc1ccc(C(=O)Nc2cc3c(cc2N2CCCCC2)n(C)c(=O)n3C)cc1OC | 2 | 34 | -2 | 141 | 30 | 0 | nt
CC1(C(=O)NS(=O)(=O)c2ccc(Cl)cc2)CCN1C(=O)c1ccccc1CCc1ccccc1 (stereo not given) | 0 | nt | 3 | nt | 2 | 1 | nt
O=S(=O)(c1ccc(F)cc1)c1nc(-c2ccco2)oc1NCCCn1ccnc1 | -1 | nt | 0 | nt | 10 | 0 | nt
COc1ccc(N(CC(=O)NC2CCS(=O)(=O)C2)S(=O)(=O)c2cc(C)ccc2C)cc1 (stereo not given) | -3 | 9 | 0 | 108 | 0 | 0 | nt
CCN1CCN(CCCNC(=O)c2ccc3c(=O)n(CCc4ccccc4)c(=O)[nH]c3c2)CC1 | -4 | -37 | -1 | 100 | 8 | 0 | nt
CCc1nc2c(OCCn3cccc3)cccn2c1N(C)C(=O)c1ccc(OC)cc1 | -6 | nt | 1 | nt | 5 | 0 | nt
Cc1cnc(C(=O)OCC(=O)N2c3ccccc3CC2C)cn1 (stereo not given) | -3 | 87 | 0 | 99 | -4 | 0 | nt
CCCCc1ccc(S(=O)(=O)N/N=C(/C)c2ccncc2)cc1 | 1 | 188 | 3 | 100 | -18 | 2 | nt
